Data as given in the supplement of paper PMC12350171.
Structures can show the parent of a compound that is named as a salt.

Columns and labels:
Conditions in all cases: 20 µM
[1] = tested on: Salmonella enterica typhimurium; assay: growth AUC normalised to DMSO control (fraction of control); higher = less growth inhibition, active = hit call of the paper
In short: (§1)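 For the AUC endpoint, growth curves were integrated by the trapezoidal rule up to the exponential-to-stationary transition and normalised to DMSO controls on the same plate. The curves came from OD578 readings taken hourly for 24 h, in three biological replicates. Pathogens had been passaged anaerobically twice and inoculated at an OD578 of 0.01 into pre-reduced mGAM plates carrying 20 μM compound and 1% DMSO, sealed with breathable membranes. Medium for Haemophilus parainfluenzae also contained hemin and NAD.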

[2] = tested on: Shigella flexneri; assay: as above
In short: as §1

[3] = tested on: Vibrio cholerae; assay: as above
In short: as §1

[4] = tested on: Yersinia pseudotuberculosis; assay: as above
In short: as §1

[5] = tested on: S. enterica typhimurium WT; assay: growth AUC normalised to DMSO control (median) (fraction of control); higher = less growth inhibition, active = hit call of the paper
In short: (§2)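 In 96-well plates of mGAM seeded at OD578 0.01, strains that had been passaged twice overnight without oxygen were exposed to approved-drug library compounds at 20 μM with 1% DMSO. Hourly OD578 readings were taken for 24 h in an anaerobic incubator. The trapezoidal-rule area under the curve, with curves truncated at entry into stationary phase, was expressed relative to same-plate vehicle wells as the median of three biological replicates.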

[6] = tested on: S. enterica typhimurium tolC KO; assay: as above
In short: as §2

[7] = tested on: P. vulgatus RND KO; assay: as above
In short: as §2

[8] = tested on: P. vulgatus WT; assay: as above
In short: as §2

Measured: growth AUC normalised to DMSO control
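For growth AUC normalised to DMSO control (median) in this document: active when median AUC fell below 0.1.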

Cc1onc(-c2ccccc2Cl)c1C(=O)N[C@@H]1C(=O)N2[C@@H]1SC(C)(C)[C@@H]2C(=O)O [Cloxacillin sodium salt]
active: [6] 0.0356
inactive: [1] 1.01 | [2] 1 | [3] 0.99 | [4] 1.01 | [5] 0.994

O=C(O)c1cccnc1 [Niacin]
inactive: [2] 1.02 | [3] 1.06 | [4] 0.993 | [7] 1.05 | [8] 1.09 | [5] 1.02 | [6] 0.985

CCCC(=O)Nc1ncnc2c1ncn2[C@@H]1O[C@@H]2COP(=O)(O)O[C@H]2[C@H]1OC(=O)CCC [Bucladesine sodium salt]
inactive: [2] 1 | [3] 1.01 | [4] 0.998 | [7] 1.02 | [8] 1.01 | [5] 1.01 | [6] 1.01

O=c1[nH]cnc2c1ncn2[C@H]1CC[C@@H](CO)O1 [Didanosine]
active: [4] 0.73
inactive: [2] 1.01 | [3] 1.04 | [7] 1 | [8] 0.973 | [5] 0.992 | [6] 0.949

CC(=O)[C@H]1CC[C@H]2[C@@H]3CCC4=CC(=O)CC[C@]4(C)[C@H]3CC[C@]12C [Progesterone]
inactive: [2] 1.01 | [3] 1 | [4] 1 | [8] 0.612 | [5] 1.02 | [6] 0.918
active: [7] 0.0182

Cc1cc(N)c2ccccc2[n+]1CCCCCCCCCC[n+]1c(C)cc(N)c2ccccc21 [Dequalinium dichloride]
active: [4] 0.932 | [7] 0.0354 | [8] 0.0484
inactive: [1] 0.989 | [2] 0.939 | [3] 0.96 | [6] 0.503

CN(C)CCOC(c1ccccc1)c1ccccc1 [Diphenhydramine hydrochloride]
inactive: [1] 0.993 | [2] 0.976 | [3] 0.976 | [4] 0.969 | [7] 1.01 | [8] 1 | [5] 0.981 | [6] 1

NC(=O)c1cc[n+](CC2=C(C(=O)[O-])N3C(=O)[C@@H](NC(=O)[C@@H](c4ccccc4)S(=O)(=O)O)[C@H]3SC2)cc1 [Cefsulodin sodium salt]
active: [4] 0.865
inactive: [1] 0.944 | [2] 0.999 | [3] 0.976 | [8] 0.983 | [5] 1 | [6] 0.978

CCOc1ccc2ccccc2c1C(=O)N[C@@H]1C(=O)N2[C@@H]1SC(C)(C)[C@@H]2C(=O)O [Nafcillin sodium salt monohydrate]
inactive: [1] 0.981 | [2] 0.973 | [3] 0.96 | [4] 0.967 | [5] 1

CC(=O)S[C@@H]1CC2=CC(=O)CC[C@]2(C)[C@H]2CC[C@@]3(C)[C@@H](CC[C@@]34CCC(=O)O4)[C@H]12 [Spironolactone]
inactive: [1] 0.983 | [2] 0.981 | [3] 0.954 | [4] 1.02 | [7] 1.02 | [8] 1.02 | [5] 0.998 | [6] 0.981

CN1CCN(c2c(F)cc3c(=O)c(C(=O)O)cn(CCF)c3c2F)CC1 [Fleroxacin]
active: [2] 0.0225 | [3] 0.0321 | [4] 0.0196 | [5] 0.00801 | [6] 0.00549
inactive: [7] 0.727 | [8] 0.585

CCCCCCC[N+](CC)(CC)CCCCc1ccc(Cl)cc1 [Clofilium tosylate]
inactive: [1] 1 | [2] 0.99 | [3] 1.02 | [4] 1.02 | [7] 0.973 | [8] 0.859 | [5] 1.01 | [6] 0.541

O=C(CCCCCCC(=O)Nc1ccccc1)NO [Vorinostat]
inactive: [1] 0.994 | [2] 1.03 | [3] 0.996 | [4] 1.03 | [7] 1.01 | [8] 1.06 | [5] 0.997 | [6] 1

N[C@@H](Cc1ccc(O)c(O)c1)C(=O)O [Levodopa]
inactive: [2] 1 | [3] 0.991 | [4] 0.99 | [7] 1.01 | [8] 0.996 | [5] 0.973 | [6] 0.996

Cc1ncc(C[n+]2csc(CCO)c2C)c(N)n1 [Thiamine hydrochloride]
inactive: [2] 0.961 | [3] 0.967 | [4] 0.999 | [7] 0.978 | [8] 0.981 | [5] 0.998 | [6] 0.996

CN1C(C(=O)Nc2ccccn2)=C(O)c2sccc2S1(=O)=O [Tenoxicam]
active: [3] 0.791
inactive: [2] 0.94 | [4] 0.993 | [7] 0.97 | [8] 0.969 | [5] 1 | [6] 0.956

C[C@]12CC[C@@H]3c4ccc(O)cc4CC[C@H]3[C@@H]1C[C@@H](O)[C@@H]2O [Estriol]
inactive: [3] 1.02 | [4] 1.01 | [7] 0.979 | [8] 0.978 | [5] 1 | [6] 0.993

Cc1ccc(S(=O)(=O)NCl)cc1 [Chloramine-T hydrate]
inactive: [7] 1 | [8] 0.997 | [5] 0.996 | [6] 1

CC(C)OC(=O)C(C)(C)Oc1ccc(C(=O)c2ccc(Cl)cc2)cc1 [Fenofibrate]
inactive: [2] 0.971 | [3] 1 | [4] 0.992 | [7] 0.996 | [8] 1.01 | [5] 1 | [6] 0.94

COc1cc([C@@H]2c3cc4c(cc3[C@@H](O[C@@H]3O[C@@H]5CO[C@@H](C)O[C@H]5[C@H](O)[C@H]3O)[C@H]3COC(=O)[C@H]23)OCO4)cc(OC)c1O [Etoposide]
inactive: [2] 1.03 | [3] 1.02 | [4] 0.99 | [8] 1.09 | [5] 1
active: [6] 0.0378

Cc1ccc(/C(=C\CN2CCCC2)c2ccccn2)cc1 [Triprolidine hydrochloride]
inactive: [2] 0.97 | [3] 0.967 | [4] 0.992 | [7] 1 | [8] 0.99 | [5] 1 | [6] 0.978

CCOc1ccc2nc(S(N)(=O)=O)sc2c1 [Ethoxzolamide]
inactive: [7] 0.965 | [8] 1 | [5] 0.997 | [6] 0.998

CC1=C(C(=O)O)N2C(=O)[C@@H](NC(=O)[C@H](N)C3=CCC=CC3)[C@H]2SC1 [Cephradine monohydrate]
inactive: [7] 1.04 | [8] 1.05 | [5] 0.991 | [6] 1.01

C[C@H]1[C@H](NC(=O)/C(=N\OC(C)(C)C(=O)O)c2csc(N)n2)C(=O)N1S(=O)(=O)O [Aztreonam]
inactive: [8] 0.134
active: [2] 0.0599 | [3] 0.773 | [4] 0.135

O=C1C(=O)c2ccccc2C(O)=C1C1CCC(c2ccc(Cl)cc2)CC1 (configuration not stated) [Atovaquone]
inactive: [2] 0.976 | [4] 0.993 | [7] 1.02 | [8] 1.02 | [5] 0.992 | [6] 1.01

CC(C)NC[C@@H](O)COc1cccc2ccccc12 [(R) Propranolol hydrochloride]
inactive: [2] 1.02 | [3] 1.02 | [4] 0.999 | [7] 0.978 | [8] 0.988 | [5] 0.984 | [6] 0.983

Nc1ccc(S(=O)(=O)Nc2ccc(Cl)nn2)cc1 [Sulfachloropyridazine]
inactive: [7] 1.03 | [8] 1.02 | [5] 0.965 | [6] 0.963
